From PubChem BioAssay (NCATS) come the findings set out here.

Results filed as inconclusive are left out. A call without a number means that no potency is given here. Unmarked numbers belong to inactive results. The source made the active and inactive calls. Calls come from the whole dose curve; as a rule, active = well fitted inhibition curve with a large enough effect; inconclusive = small, poorly fitted or top-dose-only effect; inactive = flat fitted curve, though single readings scatter.

Sequence of Calcium and integrin-binding protein 1 (Homo sapiens) (Q99828 whole entry, looked up): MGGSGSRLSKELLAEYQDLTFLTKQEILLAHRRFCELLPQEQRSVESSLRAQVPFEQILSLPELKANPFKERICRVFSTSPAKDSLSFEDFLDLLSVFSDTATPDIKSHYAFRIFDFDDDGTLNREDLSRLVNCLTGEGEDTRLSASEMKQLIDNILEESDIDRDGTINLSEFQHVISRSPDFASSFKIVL

The test has as its target Calcium and integrin-binding protein 1 (Homo sapiens) (UniProt Q99828). Put plainly: Primary qHTS for Identification of Calcium Integrin Binding Protein 1 (CIB1) Competitor (AID 1508620).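 Note: GST tagged CIB1 binding a fluorescein labelled alphaIIb integrin peptide tracer; top concentration of the series differs between compounds.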 To be noted: CIB1-GST / FITC-alphaIIb peptide fluorescence polarization; series mostly up to 57.7 µM. In a few lines: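 Fluorescence polarization competition: CIB1-GST (1 uM final) preincubated with compound 15 min at room temperature, then FITC-labeled alphaIIb peptide (100 nM final) added for another 15 min. Polarization read at Ex 480/Em 540.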
As for `CN(C)CCC[C@]1(c2ccc(F)cc2)OCc2cc(C#N)ccc21`, the Potency entry was “inactive”.

Regarding `O=C(O)CCc1cccc(O)c1O[C@@H]1O[C@H](CO)[C@@H](O)[C@H](O)[C@H]1O`, the Potency entry is “inactive”.

For `Cc1ccc(C)c(S(=O)(=O)n2cnc3ccccc32)c1`, the Potency entry is “inactive”.

On to `CC(=C\C(C)O)/C=C(\C)C(=O)CC1CC(CC(N)=O)CC(=O)O1` (configuration not stated), for which the Potency result is “inactive”.

`C=C1CCC2[C@](C)(CO)CCC[C@@]2(C)[C@@H]1CCC1=CCOC1=O` (some centres not stated): the Potency entry was “inactive”.

For `CC(C)=CCC[C@](C)(O[C@@H]1O[C@H](CO[C@@H]2O[C@@H](CO)[C@H](O)[C@H]2O[C@@H]2OC[C@@H](O)[C@H](O)[C@H]2O)[C@@H](O)[C@H](O)[C@H]1O)[C@H]1CC[C@]2(C)[C@@H]1[C@H](O)CC1[C@@]3(C)CC[C@H](O[C@@H]4O[C@H](CO)[C@@H](O)[C@H](O)[C@H]4O[C@@H]4O[C@H](CO)[C@@H](O)[C@H](O)[C@H]4O)C(C)(C)C3CC[C@]12C` (some centres not stated), the activity change, negative = inhibition is -3.93% [at 12.4 µM].

For `CC1(C)CC[C@]2(C(=O)O[C@@H]3O[C@H](CO[C@@H]4O[C@H](CO[C@@H]5O[C@H](CO)[C@H](O)[C@H](O)[C@H]5O)[C@@H](O)[C@H](O)[C@H]4O)[C@@H](O)[C@H](O[C@@H]4O[C@H](CO)[C@@H](O)[C@H](O)[C@H]4O)[C@H]3O)[C@H](O)C[C@]3(C)C(=CCC4[C@@]5(C)CC[C@H](O[C@@H]6OC[C@@H](O)[C@H](O)[C@H]6O)[C@@](C)(C(=O)O)C5CC[C@]43C)[C@@H]2C1` (some centres not stated), the activity change, negative = inhibition is 3.63% [at 12.4 µM].
